# This is a sample that favours compounds with a hit; in the whole collection about 6.6% have one here.
# KB-V1 cytotox – kills drug-selected multidrug resistant KB-V1 cells; 400,000 tested, 3.4% active; AID 1347076; KB-V1 MDR cells viability, CellTiter-Glo, 72 h; Potency, µM (top dose mostly 46.1 µM), usual class: cytotoxic; note: % is set by controls: 0 for no effect and ±100 for the full control effect; nearly all actives have a fitted effect of over 60% in size
#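 Cells of the MDR subline KB-V1 are plated, dosed with compound at multiple concentrations, and incubated 72 h at 37 degrees C; CellTiter-Glo is then added and luminescence read after 10 min.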
# HT1080-NT tox – kills 2HG-producing HT-1080-NT fibrosarcoma cells; HT-1080-NT fibrosarcoma viability, CellTiter-Glo ATP luminescence, 48 h; Potency, µM (top dose mostly 46.1 µM), for inactives: at the highest dose activity, negative = less viability, most hits filed as cytotoxic; 360,000 tested, 1.6% active;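 note: NT is the 2HG producing partner of a matched IDH1 knockdown line; 0% = DMSO-treated cells and -100% = media-only wells without cells; nearly all actives have a fitted effect of over 55% in size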
#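 A 48-hour cytotoxicity screen used HT-1080-NT cells plated 2 hours before compound delivery. ATP-based CellTiter-Glo luminescence measured viability, normalized to DMSO and no-cell controls.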
# TGFb SMAD3 inh – inhibitors of TGF-b signaling; Potency, µM (highest dose often 46.1 µM), inactives show at the highest dose activity, negative = inhibition, hits mostly inhibitors; AID 588855; 410,000 tested, 1.2% active; HepG2 CAGA-GFP TGF-b/SMAD3 reporter, GFP fluorescence, 18 h; TGF-beta stimulated, 500 pg/mL final; note: % is set by controls: 0 for no effect and ±100 for the full control effect; nearly all actives have a fitted effect of over 65% in size
#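 TGF-beta reporter screen: HEPG2 CAGA-GFP, 1% FBS, 500 pg/mL TGF-beta final, 18 h; per-cell GFP summed per well; curves fitted and categorized by class.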
# HepG2 tox – kills HepG2 cells in TGF-b inhibitor counter-screen | HepG2 CAGA-GFP viability, ATP luminescence, 18 h | Potency, µM (highest dose often 46.1 µM), for inactives: at the highest dose activity change, negative = cytotoxicity, most hits filed as cytotoxic | 410,000 tested, 0.76% active | AID 588856
#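 CellTiter-Glo luminescence gave cytotoxicity after 18 hours at 37 degrees C. The cells were HepG2 CAGA-GFP in 1% FBS DMEM, stimulated with 500 pg/mL TGF-beta after compound addition. %Activity was normalised to no-cell wells (complete cell-killing) and DMSO (no toxicity), and curves were fitted and classified.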
# HT1080 IDH1KD tx – toxicity to HT-1080 IDH1 knockdown cells (counter line). Potency, µM (series often up to 46.1 µM), for the others: top-dose activity, negative = toxicity, usual class: cytotoxic. HT-1080 IDH1 knockdown viability, ATP luminescence, 48 h. 360,000 tested, 2% active;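 note: 0% = DMSO wells and -100% = cell-free medium wells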
#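 Cytotoxicity counter-line: IDH1KD HT-1080, 48 h, CellTiter-Glo. Curves classed by r2, magnitude and activity.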
# KB-3-1 cytotox – KB-3-1 parental cell cytotoxicity; KB-3-1 viability, CellTiter-Glo ATP luminescence, 72 h; Potency, µM (series often up to 46.1 µM), hits mostly cytotoxic; 400,000 tested, 1.4% active; AID 1347075; note: % is set by controls: 0 for no effect and ±100 for the full control effect; nearly all actives have a fitted effect of over 60% in size
#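 Screening of KB-3-1 cells (DMEM, 10% FBS, phenol-red free) ran from lowest to highest compound concentration; after 72 h at 37 °C viability was read luminescently and curves fitted.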
# Active calls of the source: *; i = inactive; ? = inconclusive; nt = no result given; [ ] = another dose, or the depositor's remark. Calls come from the whole dose curve; as a rule, active = well fitted curve in the direction sought with a large enough effect; inconclusive = small, poorly fitted or top-dose-only effect, or another doubt; inactive = no such curve, though single readings can be large; an effect the other way counts as inactive or inconclusive. Potency is the fitted concentration of half-maximal effect.
SMILES,KB-V1 cytotox,HT1080-NT tox,TGFb SMAD3 inh,HepG2 tox,HT1080 IDH1KD tx,KB-3-1 cytotox
CCOC(=O)/C(=C\C=C1/Sc2ccccc2N1CC)C(C)=O,5.2µM*,-19%,276%,-31%,-14%,i
COc1ccc(NC(=O)c2ccc(Cn3cc(Cl)cn3)cc2)cc1,i,-2%,10%,-6%,-1%,i
Cc1ccc(-c2nc(CSc3nc4ccccc4c(=O)n3C)cs2)cc1,12µM*,9%,16%,27%,-1%,?
CCOc1ccc(S(=O)(=O)Nc2ccc(Cl)cn2)c(C)c1C,23µM*,-14%,-6%,-15%,-8%,?
Cc1ccc2nc3c(c(N)c2c1)CCN3C,i,?,-4%,-27%,?,i
O=C(Nc1ccc2nc(SCC(=O)N3CCCC3)sc2c1)c1cccc(F)c1,nt,nt,0%,-11%,nt,nt
C=CCOC(=O)C1=C(C)NC(SCC(=O)Nc2nccs2)=C(C#N)C1c1cccs1 (stereo not given),i,?,?,-3%,?,i
O=C(NCC(c1cccs1)S(=O)(=O)c1cccs1)c1ccccc1F (stereo not given),i,nt,-6%,-26%,nt,i
CCOC(=O)C1(S(=O)(=O)c2ccccc2)CCN(Cc2ccc(Cl)cc2)CC1,10µM*,0%,-25%,-14%,-15%,?
COc1ccc(-c2cc(C(=O)Nc3ccc(O)cc3)c3ccccc3n2)cc1OC,i,?,-10%,-20%,-29%,i
CC12CC(O)C3C(CCC4=CC(=O)CCC43C)C1CCC2=CCO (stereo not given),18µM*,-3%,0%,-1%,0%,?
Cc1cccc(NC(=O)c2ccc3oc(=O)c(S(=O)(=O)c4ccc(F)cc4)cc3c2)c1C,i,nt,1%,-8%,nt,i
CCOc1ccc(S(=O)(=O)Nc2cccc(Cl)c2)cc1,?,?,-30%,-8%,-4%[9.24 µM],?
O=C(OCCOc1ccccc1)c1cccc(S(=O)(=O)N2CCOCC2)c1,18µM*,-5%,19%,9%,3%,i
CCCc1c(C(=O)N/N=C/C(C)=C/c2ccccc2)nnn1-c1nonc1N,i,23%,7%,6%,14%,i
CC(NC(=O)/C(=C/c1ccc(OC(F)F)cc1)c1ccccc1)c1ccccc1 (stereo not given),6.5µM*,-10%,?,-30%,-12%,?
Cc1cc(NC(=O)CSc2cc(C)c3ccccc3n2)no1,i,10%,10%,1%,-1%,i
Cc1cccc(NC(=O)c2ncn3c2C(=O)N[C@@H](C)C3)c1,i,2%,0%,-17%,7%,i
CCOc1ccc(CCNC(=O)Cn2ncn3c(cc4ccccc43)c2=O)cc1OCC,nt,nt,-10%,-4%,nt,nt
CC(O)CNCCNCc1c(OCc2ccccc2)ccc2ccccc12 (stereo not given),i,18µM*,11µM*,-93%,11µM*,i
CN(Cc1c(F)cccc1Cl)c1nnnn1-c1ccccc1,21µM*,4%,0%,-10%,2%,i
CC(C)CCNC(=O)C(=O)Nc1ccc2c(c1)N(S(=O)(=O)c1cccs1)CCC2,?,3.3µM*,5%,0%,2.6µM*,5.8µM*
COc1ccc(NC(=O)C2CCCN(S(=O)(=O)c3ccc4c(c3)CCCC(=O)N4)C2)cc1OC (stereo not given),i,nt,9%,-33%,nt,?
CC(C)(C)OC(=O)NCc1ccc(CNC(=O)c2[nH]cnc2C(=O)Nc2ccccc2F)cc1,?,-18%,-19%,-36%,-27%,?
CSCC[C@@H](CO)NC(=O)[C@H]1O[C@@H](n2ccc(N)nc2=O)[C@H](O)[C@@H]1O,i,28%,-9%,5%,20%,i
SMILES,KB-V1 cytotox,HT1080-NT tox,TGFb SMAD3 inh,HepG2 tox,HT1080 IDH1KD tx,KB-3-1 cytotox
CCOc1ccccc1C(=O)N(Cc1cc(OC)c(OC)c(OC)c1)c1ccccn1,?,nt,-8%,-15%,nt,i
Cc1ccc(OCC(=O)Nc2cccc(C(=O)OCc3cc(=O)n4nc(C)sc4n3)c2)cc1,nt,nt,19%,2%,nt,nt
CC(Nc1oc(-c2ccc(COc3ccccc3)o2)nc1C#N)c1ccccc1 (stereo not given),i,nt,?,11µM*,nt,i
CCOc1ccccc1NC(=O)c1cc(-c2ccccn2)nc2ccccc12,?,18%,8%,-1%,0%,18µM*
COCCCNCCCCOc1c(Cl)cc(C)cc1Br,?,?,20%,-46%,-20%,i
CCOc1ccccc1CNC(=O)C1CCN(C(=O)N2CC(CC)Oc3ccc(C)cc32)CC1 (stereo not given),nt,nt,10µM*,-39%,nt,nt
Cc1onc(-c2ccccc2Cl)c1C(=O)Nc1sc2c(c1C(N)=O)CCC(C)C2 (stereo not given),23µM*,-4%,?,1%,-14%,?
O=C(C1CCCCC1)N1CCCC(c2nc(-c3ccc(F)cc3)no2)C1 (stereo not given),21µM*,-6%,9%,-21%,-26%,i
C=CCNC(=O)C1CC1(c1ccccc1)c1ccccc1 (stereo not given),18µM*,6%,-6%,-12%,-9%,i
COc1ccc(CCN2C(=O)CC(NCc3ccc4c(c3)OCO4)C2=O)cc1OC (stereo not given),i,8%,-14%,0%,15%,i

# Screens as filed in PubChem BioAssay.
